The supplement of paper PMC7411054
Where a name gives a salt, the structure may show the parent alone.

tested on: HepG2-ACTB-RAB5A; assay: phenotypically active (imaging signature differs from DMSO and reproducible) at any of 0.3-9 uM (binary (1 = active, 0 = inactive)); higher = active; settings: treatment time: 24 h
How it was run: (§1)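 Cells from fifteen gene-edited reporter lines (A549, HepG2 and WPMY1) were treated for 24 h at 0.3, 1, 3 or 9 µM and imaged live, four wells per condition. Features were normalised per well to solvent control wells. A condition deviated if ≥3 of 4 wells passed the 95th percentile of control Euclidean distances and was reproducible if its median replicate Pearson correlation beat the 95th percentile of non-replicates; phenotypic activity needed both.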

Phenotypically active, active:
Nc1cc(C(F)(F)F)c(-c2cc(N3CCOCC3)nc(N3CCOCC3)n2)cn1 [buparlisib] 1
COc1cc([C@@H]2c3cc4c(cc3[C@@H](O[C@@H]3O[C@@H]5CO[C@@H](C)O[C@H]5[C@H](O)[C@H]3O)[C@H]3COC(=O)[C@H]23)OCO4)cc(OC)c1O [etoposide] 1
CCN1CCN(c2cc(-c3ccc(F)cc3)c3c(n2)CCCCCC3)CC1 [blonanserin] 1
COc1cc2c(NC3CCN(C(C)C)CC3)nc(C3CCCCC3)nc2cc1OCCCN1CCCC1 1
COc1cc2ncn(-c3cc(OCc4ccccc4C(F)(F)F)c(C(N)=O)s3)c2cc1OC 1
Cc1nc(NC(=O)N2CCC[C@H]2C(N)=O)sc1-c1csc(C(C)(C)C)n1 1

Phenotypically active, inactive:
COc1cc2nccc(Oc3ccc(NC(=O)NC4CC4)c(Cl)c3)c2cc1C(N)=O [lenvatinib] 0
Nc1ccn([C@@H]2O[C@H](CO)[C@@H](O)[C@H]2O)c(=O)n1 [Cytidine] 0
OC(CCN1CCCCC1)(c1ccccc1)C1CCCCC1 (stereo not given) [trihexyphenidyl] 0
CCCCC1C(=O)N(c2ccccc2)N(c2ccc(O)cc2)C1=O (stereo not given) [oxyphenbutazone] 0
Cc1ccccc1N1C(=O)c2cc(S(N)(=O)=O)c(Cl)cc2NC1C (stereo not given) [metolazone] 0

tested on: HepG2-CANX-COX4; assay: as above; settings: treatment time: 24 h
How it was run: as §1

Phenotypically active, active:
O=c1[nH]cc(F)c(=O)[nH]1 [5-Fluorouracil] 1
CC[C@H](C)[C@H](NC(=O)OCc1ccccc1)C(=O)N[C@@H](CCC(=O)OC(C)(C)C)C(=O)N[C@@H](C)C(=O)N[C@H](C=O)CC(C)C 1
CCN1CCN(C(c2cccnc2)c2cc(Cl)c3cccnc3c2O)CC1 (stereo not given) 1
CCOc1cc(N2CCC(O)CC2)ccc1Nc1ncc2c(n1)N(C)c1ccccc1C(=O)N2C 1
Cc1c2oc3c(C)ccc(C(=O)NC4C(=O)NC(C(C)C)C(=O)N5CCCC5C(=O)N(C)CC(=O)N(C)C(C(C)C)C(=O)OC4C)c3nc-2c(C(=O)NC2C(=O)NC(C(C)C)C(=O)N3CCCC3C(=O)N(C)CC(=O)N(C)C(C(C)C)C(=O)OC2C)c(N)c1=O (stereo not given) [Actinomycin D] 1
N#Cc1c(NC(=O)c2cccc3ccccc23)sc2c1CCCC2 1
COc1ccc2c(Oc3ccc(NC(=O)c4c(C)n(CC(C)(C)O)n(-c5ccccc5)c4=O)nc3)ccnc2c1 1
CN1C/C(=C/c2ccc(B(O)O)cc2)C(=O)/C(=C/c2ccc(B(O)O)cc2)C1 1
Nc1ccn([C@@H]2O[C@H](CO)[C@@H](O)C2(F)F)c(=O)n1 [gemcitabine] 1
Oc1ccc(Nc2nc(-c3ccc(Cl)cc3)cs2)cc1 1
Cc1nc(NC(=O)N2CCC[C@H]2C(N)=O)sc1-c1ccnc(C(C)(C)C(F)(F)F)c1 [alpelisib] 1
CCN(CC)CCCC(C)Nc1ccnc2cc(Cl)ccc12 (stereo not given) [chloroquine] 1

Phenotypically active, inactive:
OCc1ccccc1O[C@@H]1O[C@H](CO)[C@@H](O)[C@H](O)[C@H]1O [Salicin] 0
O=C(c1ccc(C(=O)N2CCC(N3CCCC3)CC2)c(Nc2ccccc2)c1)N1CCC(N2CCCC2)CC1 0
CN1CCN(C2=Nc3cc(Cl)ccc3Nc3ccccc32)CC1 [clozapine] 0
Cc1cc(C(C)(C)C)c(O)c(C)c1CC1=NCCN1 [oxymetazoline] 0
CC1(C)NC(=O)N(c2ccc([N+](=O)[O-])c(C(F)(F)F)c2)C1=O [nilutamide] 0
Nc1nc2ccc(OC(F)(F)F)cc2s1 [riluzole] 0
NCCNS(=O)(=O)c1cccc2cnccc12 [H-9 dihydrochloride] 0
C[C@@H](c1ncncc1F)[C@](O)(Cn1cncn1)c1ccc(F)cc1F [voriconazole] 0
C/C(=C/C(=O)Nc1ccccc1C(=O)O)c1ccc2ccccc2c1 0
NCCC(O)(P(=O)(O)O)P(=O)(O)O [pamidronate] 0
CCN1CCN(c2ccc(Nc3cc(N(C)C(=O)Nc4c(Cl)c(OC)cc(OC)c4Cl)ncn3)cc2)CC1 0
C[C@H]1O[C@H](O[C@H]2[C@H](O)[C@@H](O)[C@@H](O[C@H]3[C@H](O)[C@@H](O)[C@H](O)O[C@@H]3CO)O[C@@H]2CO)[C@H](O)[C@@H](O)[C@@H]1N[C@H]1C=C(CO)[C@@H](O)[C@H](O)[C@H]1O [Acarbose] 0
